Experimental data from PubChem BioAssay (NCATS).
Values joined by “and” are separate entries in the source; they are usually repeats but may differ in a detail not shown here. Equal entries are not always repeated. Records with an inconclusive call do not appear. Unmarked numbers belong to inactive results. Active and inactive are the calls of the source. Calls come from the whole dose curve; as a rule, active = well fitted curve in the direction sought with a large enough effect; inconclusive = small, poorly fitted or top-dose-only effect, or another doubt; inactive = no such curve, though single readings can be large; an effect the other way counts as inactive or inconclusive.

How the values were obtained:
[1] = Viability qHTS for spleen associated tyrosine kinase inhibitor (SYKi) naive MV4-11 cells (AID 1963823); note: nearly all actives have a fitted effect of over 40% in size
In short: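 Luminescence from CellTiter-Glo, developed 10 min at room temperature, gave viability of MV4-11 cells never exposed to SYK inhibitor. Cells (500/well) had been incubated with compounds for 72 hr under standard culture conditions.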

[2] = Viability qHTS for spleen associated tyrosine kinase inhibitor (SYKi) drug resistant MV4-11 cells (AID 1963824); note: nearly all actives have a fitted effect of over 35% in size
In short: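 SYK-inhibitor-resistant MV4-11 AML cells were seeded at 500 per well onto compound and cultured 72 hours (37 °C, 5% CO2). CellTiter-Glo was then added, and after 10 min at room temperature, luminescence gave viability.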

[3] = Cellular viability qHTS for adrenocortical cancer (ACC) cell line SW-13 (AID 1963989); conditions: SW-13 ACC cells viability, CellTiter-Glo, 48 h; activity (max response): stronger effect = lower value; note: nearly all actives have a fitted effect of over 65% in size;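 for activity (max response): cells grown in serum-free medium with ITS supplement; % is set by controls: 0 for no effect and ±100 for the full control effect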
In short: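 IC50 and maximal-response values come from four-parameter logistic fits of titration data. SW-13 cells in serum-free medium received compounds (up to 46 uM final) for 48 h before CellTiter-Glo luminescence.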
Potency is the fitted concentration of half-maximal effect.

| Compound | Potency [1] | Potency [2] | activity (max response) [3] | Potency [3] |
| --- | --- | --- | --- | --- |
| C[C@]1(Cn2ccnn2)[C@H](C(=O)O)N2C(=O)C[C@H]2S1(=O)=O | inactive | inactive | 2.68% |  |
| O=C1NC(=O)/C(=C/c2cccc(C(F)(F)F)c2)S1 | inactive | inactive |  | 25.1 µM (active) |
| NC(=O)NNc1ccccc1 | inactive | inactive | -10.9% |  |
| O=C(O)Cc1ccccc1Oc1ccc(Cl)cc1Cl | inactive | inactive | 4.63% |  |
| CC(C)(C)c1[nH]cnc1/C=c1\[nH]c(=O)/c(=C/c2ccccc2)[nH]c1=O | 0.0833 µM (active) | 0.0934 µM (active) |  | 0.0398 µM (active) |
| Cc1nc(NC(=O)N2CCC[C@H]2C(N)=O)sc1-c1csc(C(C)(C)C)n1 | 7.42 µM (active) | 7.42 µM (active) | -23.3% |  |
| CC(C)(O)CNc1ncc(-c2ccnc(Nc3ccncc3)n2)c(CC2CC2)n1 | 1.48 µM (active) | 1.18 µM (active) |  | 14.1 µM (active) |
| c1ccc(CC2=NCCN2)cc1 | inactive | inactive | -11.9% |  |
| CC(=O)OC[C@H]1O[C@@](COC(C)=O)(O[C@H]2O[C@H](COC(C)=O)[C@@H](OC(C)=O)[C@H](OC(C)=O)[C@H]2OC(C)=O)[C@@H](OC(C)=O)[C@@H]1OC(C)=O | inactive | inactive | 1.89% |  |
| C[C@H](CCC(=O)O)[C@H]1CC[C@H]2[C@@H]3[C@@H](O)C[C@@H]4C[C@H](O)CC[C@]4(C)[C@H]3CC[C@]12C | inactive | inactive | -9.5% |  |
| CCN(CC)C(C)CN1c2ccccc2Sc2ccccc21 (stereo not given) | inactive | inactive | 16.5% |  |
| Cc1cc(O)c(-c2ccc([C@@H](C)CN(C)C)cc2)c2c1[nH]c(=O)c1sccc12 | 0.0184 µM (active) | 0.0092 µM (active) |  | 0.0891 µM (active) |
| CC(C)Oc1ccc(C(=O)N[C@H](CNC(=O)CN(C)C)Cc2ccc(-c3cn4cccc([C@H](C)O)c4n3)cc2)cc1Cl | 0.0263 µM (active) | 0.0295 µM (active) |  | 0.0316 µM (active) |
| Cc1cc2c(C(C)C)c(O)c(O)c(C=O)c2c(O)c1-c1c(C)cc2c(C(C)C)c(O)c(O)c(C=O)c2c1O | 6.61 µM (active) | 4.68 µM (active) |  | 10 µM (active) |
| CN1CCC(Nc2ncc3ncnc(Nc4ccc(F)c(Cl)c4)c3n2)CC1 | 9.44 µM (active) and 9.2 µM (active) | 18.8 µM (active) and 11.6 µM (active) |  | 18.4 µM (active) |
| CC1=C(c2ccc(O)cc2)[C@H](c2ccc(OCCN3CCCCC3)cc2)Oc2cc(O)ccc21 | 8.33 µM (active) | 8.33 µM (active) | -12% |  |
| CC(C)OC(=O)c1cc(C(=O)OC(C)C)cc([N+](=O)[O-])c1 | 27.9 µM (active) | inactive | 4.98% |  |
| COc1ccccc1C(=O)Nc1cc2c(cc1N1CCCC1)n(C)c(=O)n2C | 8.2 µM (active) | 9.34 µM (active) | -26.1% |  |
| COc1cc(C(=O)OC(COCCC(C)C)CN2CCOCC2)cc(OC)c1OC (stereo not given) | inactive | inactive | 9.82% |  |
| Cn1c(NC[C@@H](N)Cc2ccccc2)nc(-c2ccncc2)c(-c2ccc3ccccc3c2)c1=O | 7.42 µM (active) | 6.61 µM (active) |  | 28.2 µM (active) |
| CCC1Nc2cc(Cl)c(S(N)(=O)=O)cc2S(=O)(=O)N1 (stereo not given) | inactive | inactive | 2.08% |  |
| CCN(CC)CCOC(=O)C1(C2CCCCC2)CCCCC1 | inactive | inactive | -12.2% |  |
| Cn1cc(-c2cc(Oc3cc(F)c(NC(=O)C4(C(=O)Nc5ccccc5)CC4)cc3F)ccn2)cn1 | 0.103 µM (active) | 0.461 µM (active) |  | 25.1 µM (active) |
| C[C@]12C=CC(=O)C=C1CC[C@H]1[C@@H]3C[C@@H](O)[C@](O)(C(=O)CO)[C@@]3(C)C[C@H](O)[C@@]12F | inactive | inactive | 4.79% |  |
| CCn1c(N)c(C(=O)NC)c(=O)c2ccc(C#CC(C)(O)COC)nc21 (stereo not given) | 4.17 µM (active) | 4.11 µM (active) | 12.5% |  |
